The values below come from the supplement of paper PMC6555819.

Assay in all cases: PBM binding z-score (relative to random genomic background probes); higher = stronger binding; sequences stand for … in GC…GCGATTGACAGCGTAGAATGAAGG
In assay [1] the test system is FXR:RXRa (NR concentration 270 nM, RXRa partner concentration 90 nM). The method, boiled down: (§1)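 The probes on custom Agilent 4×180K protein-binding microarrays were double-stranded, with 34-nt variable regions bearing direct-repeat seeds, single-nucleotide variants, half-site ablations and random human genomic background sequences. Incubation lasted 1 h with ligand-free nuclear receptor dimers in PBS pH 7.4, 2% milk, 0.02% Triton X-100, 1 mM DTT, 0.2 mg/mL BSA and 0.4 mg/ml salmon testes DNA. Antibodies against each partner (one per run) detected bound dimers, and fluorescence scans were regression-normalized. Binding z-scores take the random background probes as reference.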

Assay [2] deals with LXRa:RXRa (NR concentration 270 nM, RXRa partner concentration 90 nM). The method, boiled down: as §1
Assay [3] deals with LXRa homodimer (NR concentration 270 nM). The method, boiled down: as §1
In assay [4] the test system is LXRb:RXRa (NR concentration 270 nM, RXRa partner concentration 90 nM). The method, boiled down: as §1
Assay [5] relates to LXRb homodimer (NR concentration 270 nM). The method, boiled down:
as §1

The test system of assay [6] is PPARa:RXRa (NR concentration 270 nM, RXRa partner concentration 90 nM). The method, boiled down:
as §1

Assay [7] relates to PPARg:RXRa (NR concentration 180 nM, RXRa partner concentration 90 nM). The method, boiled down: as §1
The subject of assay [8] is PPARg:RXRa 270nM:90nM, anti-RXR (NR concentration 270 nM, RXRa partner concentration 90 nM). The method, boiled down:
as §1

Assay [9] relates to PPARg:RXRa 30nM:10nM, anti-RXR (NR concentration 30 nM, RXRa partner concentration 10 nM). The method, boiled down:
as §1

Assay [10] relates to PPARg:RXRa 90nM:30nM, anti-RXR (NR concentration 90 nM, RXRa partner concentration 30 nM). The method, boiled down: as §1

Turning to TCTACTAGGTCAACGATGGTCAGCTAATCTGCTA, the PBM binding z-score came to 3.61 in [1]; 3.2 in [2]; 0.626 in assay [3]; 2.29 in assay [4]; 0.75 in assay [5]; 4.36 in [6]. Moreover, the PBM binding z-score came to 6.19 in assay [7], 6.03 in assay [8], 4.97 in assay [9] and 5.88 in [10].

With TCCGCTAGGTCAACGATGGTCAGCTAATCTGCTA, the PBM binding z-score in [1] was 2.89; in assay [2], 2.67; in assay [3] it was 0.0246; in assay [4] it was 1.54; in assay [5], -0.303; in assay [6], 3.09. The PBM binding z-score amounted to 2 in assay [7], 2.53 in assay [8], 1.82 in assay [9] and 2.22 in [10].

Consider TCTAGTTGGTCAAAGGTTACACACTCGAAATGCG, for which the PBM binding z-score in assay [1] was determined as 2.63; in assay [2], 3.13; in assay [3] it was 1.38; in assay [4] it was 3.04; in [5], 0.929; in assay [6] it was 5.08. Also, the PBM binding z-score in [7] came to 9.84; in assay [8], 8.86; in assay [9], 8.99; in assay [10], 9.47.

As for CATACTAGGTCACCGGAAGGTCAAAGTCCGCATG, the PBM binding z-score in assay [1] worked out at 5.94; in [2], 6.26; in assay [3] it was 5.63; in assay [4] it was 5.54; in assay [5], 2.08; in assay [6] it was 5.71. Also, the PBM binding z-score was determined as 8.32 in assay [7], 7.18 in assay [8], 4.5 in [9] and 6.47 in [10].

As for GCTATTAGCTGAAAGGGCAACCGAATGATTCTCG, the PBM binding z-score in assay [1] was 0.0536; in [2], 0.222; in [3] it was -0.091; in [4], 0.372; in assay [5], -0.619; in assay [6], 1.19. The PBM binding z-score in assay [7] worked out at 1.15; in assay [8], 2.72; in [9], 0.859; in assay [10], 2.07.

In the case of CCTAGCAGGCCAATCTGGATCACTCAAGGCTTGA, the PBM binding z-score in [1] was -0.3; in assay [2], -0.327; in assay [3], -0.53; in assay [4], -0.467; in assay [5], -0.696; in [6] it was -0.131. For the same sequence, the PBM binding z-score in assay [7] was 0.141; in assay [8] it was -0.529; in [9], -0.702; in assay [10] it was -0.514.

For the sequence CGTCCAAGGTCAGAGAGGTCCGTGAATGCCGAGT, the PBM binding z-score in assay [1] is 4.9; in assay [2] it was 3.08; in assay [3], -0.0652; in assay [4] it was 1.98; in assay [5] it was -0.373; in assay [6], 3.88. Moreover, the PBM binding z-score is 1.83 in assay [7], 2.4 in assay [8], -0.0552 in [9] and 1.08 in assay [10].

On to TCTCGGAGGACACGAAGGTTAGAGCTTTCCAGAG, for which the PBM binding z-score in assay [1] is 0.31; in assay [2] it was -0.0717; in assay [3] it was -0.684; in assay [4] it was -0.246; in assay [5], -1.26; in [6] it was 0.397. In addition, the PBM binding z-score in [7] was -0.0287; in assay [8], 1; in [9] it was 2.15; in assay [10] it was 1.58.

For ATCTCTAGGGAAAGATAGTTCAGTGAATGCAAAT, the PBM binding z-score was -0.0344 in [1]; 0.192 in [2]; 0.0693 in assay [3]; 0.157 in assay [4]; 0.479 in assay [5]; 0.0958 in assay [6]. Moreover, the PBM binding z-score in [7] was 0.337; in assay [8] it was 0.214; in [9], 0.232; in [10] it was 0.358.

CGTCCAAGGTCAAAGAGGTCAGTGAATGCCGAGT: the PBM binding z-score came out at 7.54 in assay [1]; 6.09 in [2]; 4.44 in [3]; 5.48 in assay [4]; 1.51 in assay [5]; 5.88 in [6]. The PBM binding z-score in assay [7] is 5.22; in assay [8] it was 5.89; in [9] it was 2.41; in [10] it was 4.63.

In the case of CGAACTAGGTCACGAAAGGTCAAAGTCGAATGAC, the PBM binding z-score was 7.73 in [1]; 8.18 in [2]; 7.39 in [3]; 7.24 in assay [4]; 2.38 in [5]; 6.49 in [6]. In addition, the PBM binding z-score amounted to 10.5 in assay [7], 8.46 in assay [8], 6.75 in assay [9] and 8.51 in assay [10].

With ATCTCTAGTTAAAAGTTCAGTGAATCCCGAGGAT, the PBM binding z-score in assay [1] worked out at 0.652; in [2] it was 1.49; in assay [3], 1.82; in assay [4], 0.877; in [5] it was 1.25; in assay [6], 1.64. The PBM binding z-score in assay [7] is 1.4; in [8] it was 3.41; in assay [9], 1.59; in assay [10], 3.49.
